Only some compounds are listed: those with a hit (about 7.5% of all), similar ones and a draw of the others.
ELG1 genotoxic: inducers of genotoxicity in HEK293T ELG1-luciferase cells; HEK293T ELG1-luciferase reporter, luminescence, 16 h; actives 1.3% (n = 330,000); Potency, µM (titrated, usually from 46 µM), for inactives: at the highest dose activity change, positive = activation, usual class: activators; also: % of control where 0% means no effect; nearly all actives have a fitted effect of over 60% in size
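Quantitative HTS format in 1536-well plates. HEK293T ELG1-luciferase reporter cells receive test compound and are incubated 16 hr at 37 °C, 5% CO2; ONE-Glo added, 30 min room temperature, then luminescence read.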
SMN2 splice up: enhancers of SMN2 splice variant expression; HEK293 SMN2-luciferase splicing reporter, luminescence, 30-36 h; Potency, µM (titrated, usually from 46.1 µM), without a hit: top-dose activity change, positive = activation, hits mostly activators; actives 2.8% (n = 210,000); also: % of control where 0% means no effect; nearly all actives have a fitted effect of over 55% in size
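HEK293 cells carry an SMN2 […]–luciferase reporter in which exon 7 inclusion puts luciferase in frame. Cells were plated 10-12 h before compound addition, then incubated 30-36 h at 37C. ONE-Glo luminescence was read; sodium butyrate at 4.5 mM final served as control.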
FLuc modulator: counter-screen for miR-21 project: firefly luciferase inhibitors or activators. P08659. purified FLuc, Km substrates, luminescence inhibition. Potency, µM (highest dose often 57.5 µM), for the others: at the top dose activity change, negative = inhibition, usual class: inhibitors. actives 6.9% (n = 360,000). AID 588342;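 also: plate controls were vehicle for no effect and reference inhibitor for full effect; nearly all actives have a fitted effect of over 55% in size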
Target sequence (P08659 whole entry, looked up): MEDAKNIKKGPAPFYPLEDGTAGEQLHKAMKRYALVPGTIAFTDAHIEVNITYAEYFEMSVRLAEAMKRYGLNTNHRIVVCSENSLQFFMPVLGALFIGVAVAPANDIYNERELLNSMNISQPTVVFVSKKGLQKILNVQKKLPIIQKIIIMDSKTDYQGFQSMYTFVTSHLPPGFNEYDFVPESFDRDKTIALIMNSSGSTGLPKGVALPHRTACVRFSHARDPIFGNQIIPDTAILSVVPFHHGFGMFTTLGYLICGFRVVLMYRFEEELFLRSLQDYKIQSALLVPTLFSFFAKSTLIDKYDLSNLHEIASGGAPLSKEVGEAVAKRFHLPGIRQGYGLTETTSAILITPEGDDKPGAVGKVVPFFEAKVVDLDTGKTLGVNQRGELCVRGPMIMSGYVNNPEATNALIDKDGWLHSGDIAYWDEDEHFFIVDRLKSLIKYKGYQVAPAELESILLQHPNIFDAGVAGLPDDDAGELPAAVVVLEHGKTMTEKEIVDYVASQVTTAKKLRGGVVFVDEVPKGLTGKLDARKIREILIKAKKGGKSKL
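Purified P. pyralis luciferase, 10 nM final, with Km-level 10 uM D-luciferin and 10 uM ATP in 50 mM Tris acetate pH 7.5, 10 mM Mg acetate, 0.01% Tween-20, 0.05% BSA; 6-point qHTS titration about 60 µM downward; luminescence read.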
NPC1 prom act: NPC1 promoter activation; actives 2.4% (n = 320,000); AID 485313; Huh7 NPC1 promoter luciferase reporter, 24 h; Potency, µM (doses to about 9.22 µM), for the others: at the highest dose activation, usual class: activators; also: % of control where 0% means no effect; nearly all actives have a fitted effect of over 60% in size
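Luciferase expression driven by the NPC1 promoter was measured in stably transfected Huh7 cells after a 24 h compound incubation, using a luciferase reagent and a luminescence read.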
Rab9 promoter act: activates the Rab9 promoter | Huh7 Rab9 promoter-luciferase reporter, luminescence, 24 h | Potency, µM (highest dose often 9.22 µM), for inactives: at the highest dose activation, negative = inhibition, actives largely listed as activators | actives 2.8% (n = 320,000) | AID 485297; also: % of control where 0% means no effect; nearly all actives have a fitted effect of over 60% in size
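Measured in stably transfected Huh7 cells bearing a Rab9 promoter–luciferase construct: 24 h compound treatment at 37 °C, followed by luminescence detection.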
Active calls of the source: *; u = inconclusive; x = no result given; [ ] = dose if it differs, or a comment. Calls follow the shape of the dose curve; as a rule, active = well fitted curve in the direction sought with a large enough effect; inconclusive = small, poorly fitted or top-dose-only effect, or another doubt; inactive = no such curve, though single readings can be large; an effect the other way counts as inactive or inconclusive. Potency is read from the fitted curve at half-maximal effect.

SMILES | ELG1 genotoxic | SMN2 splice up | FLuc modulator | NPC1 prom act | Rab9 promoter act
O=C(O)c1cc(-c2ccc(/C=C3/SC(=S)N(Cc4ccccc4)C3=O)o2)ccc1Cl | -7.8% | 18.9% | u | 22.6% | 28.3%
COCCN(CCOC)S(=O)(=O)c1ccc(C(=O)Nc2c(C)n(C)n(-c3ccccc3)c2=O)cc1 | -3.1% | x | -0.6% | -4.2% | -3.6%
COC(=O)c1scc(C)c1NC(=O)CC1NCCNC1=O (configuration not stated) | -0.3% | x | -0.4% | 0.5% | -6.3%
O=C1NC(=S)N/C1=C\c1ccc(N2CCOCC2)cc1 | u | 18.2% | 21.3µM* | 29.2% | 23.4%
O=c1oc2ccccc2cc1-c1cn2ccccc2n1 | u | x | 0.0953µM* | 0.112µM* | u
Nc1nccc(-c2cc(-c3ccc(Cl)cc3Cl)no2)n1 | u | x | 0.675µM* | 0.355µM* | 0.316µM*
COc1cc(OC)cc(-c2nnc(NC(=O)CCS(=O)(=O)c3ccc(C)cc3)o2)c1 | -0.6% | x | 5.6% | -4.5% | 1.5%
CC(=O)N1CN(Cc2ccccn2)Cc2c1sc1c2CCCC1 | -2.1% | 8.5% | 0.3% | -0.4% | 4.4%
COc1cccc(/C=N/Nc2nc3ccccc3[nH]2)c1O | u | x | 2.69µM* | -23.8% | -16.3%
Cc1cc(C(=O)CSc2ncccn2)c(C)n1Cc1ccco1 | u | 3.55µM* | 3.01µM* | 1µM* | 0.562µM*
COc1ccccc1C(=O)OCc1cc(=O)n2c(C)csc2n1 | x | x | 19µM* | x | x
COc1ccc2sc(-c3ccccc3OC)c(-c3ccc(OCCN4CCOCC4)cc3)c2c1 | -1.3% | x | x | x | x
COc1ccc(CNC(=O)COc2ccc(C(=O)c3ccc(F)cc3)cc2)cc1 | -1.5% | -7.0% | -9.3% | -7.6% | -5.0%
O=C(Nc1cccc2cccnc12)c1ccc2c(c1)OCCO2 | u | 26.8% | 12µM* | 10.7% | u
CCCOC(=O)C(C)n1nnc2sc(-c3ccccc3)cc2c1=O (configuration not stated) | x | -7.4% | u | x | x
CCSc1nc(-c2ccccc2OC)nc2c1Cc1c(CO)cnc(C)c1O2 | x | x | -6.3% | x | x
CCC(NS(=O)(=O)c1ccc(OC)cc1)C(=O)NCCC1=CCCCC1 (configuration not stated) | -2.4% | -4.3% | 0.7% | -3.8% | 1.8%
COc1ccc(CC(=O)N2CCN(c3ccccn3)CC2)cc1 | 0.2% | 12.0% | 0.8% | -5.5% | 2.3%
CS(=O)(=O)N1CCN(c2ccc(NC(=O)C(c3ccccc3)c3ccccc3)cc2)CC1 | 1.1% | -46.1% | 3.4% | 1.7% | -11.5%
COc1cc(C(=O)Nc2ccc(Cl)c(C(F)(F)F)c2)cc(OC)c1OC | 1.6% | -8.0%[1.84 µM] | 21.3µM* | 0.2% | 8.9%
CCCCNc1c(-c2ccc(SC3CCCCC3)cc2)nc2ccccn12 | 10.3µM* | x | 4.78µM* | 2.82µM* | 3.98µM*
CCOC(=O)CC(C#N)c1cn(C)c2ccccc12 (configuration not stated) | -0.9% | -13.6% | 0.8% | -0.4% | 18.0%
CN(C)C(=O)CSc1nnc(C23CC4CC(CC(C4)C2)C3)o1 | 9.2µM* | u | u | u | 3.16µM*
CC(C)(C)C(=O)OCc1cn(-c2ccc(Cl)cc2)nn1 | u | 0.4% | 15.1µM* | u | 10.8%
COc1cccc(Nc2ncnc3nc[nH]c23)c1 | 13.0% | 12.6µM* | 19µM* | u | u
SMILES | ELG1 genotoxic | SMN2 splice up | FLuc modulator | NPC1 prom act | Rab9 promoter act
Cc1nc(-c2ccc(C(=O)Nc3ccccc3F)cc2)cs1 | u | 2.82µM* | 0.239µM* | 0.112µM* | u
Cc1c(-c2cc(C(=O)O)no2)cnn1C | 9.5% | x | u | 12.0% | 14.9%
Cc1ccccc1/C=N/Nc1ncnc2nc[nH]c12 | u | x | 15.1µM* | u | u
O=C(c1ccc(N2CCOCC2)cc1)c1cccs1 | u | 2.51µM* | 1.9µM* | 0.891µM* | 1.12µM*
Cc1ccc(C(=O)Nc2nc(C)c(C(=O)N(C)C)s2)o1 | u | x | u | 29.3% | u
Cc1cn2c(N)c(C=C3C=C(Cl)C(=O)C(Cl)=C3)c(=O)nc2s1 | 0.2% | -11.7% | 16.9µM* | -2.0% | -3.8%
CCc1nnc(NS(=O)(=O)c2ccc(NC(=O)c3ccc(Cl)cc3)cc2)s1 | -6.4% | -12.2% | 19µM* | -1.4% | -0.8%
CCN(CC(=O)NCc1cccs1)C(=O)c1ccccc1Cl | u | -24.9% | 2.6% | 2.2% | 2.5%
COc1ccccc1N1C(C)=CC(=C(C#N)c2nc3ccccc3s2)C=C1C | 14.1% | -42.9% | 3.01µM* | 15.7% | 2.6%
COc1cc(/C=C2\SC(=O)NC2=O)ccc1Oc1cnccn1 | 15.0% | x | -19.2% | -1.1% | 4.4%
Cc1ccc2scc(N3CCCC(C)C3)c(=O)c2c1 (configuration not stated) | x | x | 0.757µM* | x | x
O=C(c1ccco1)N1C(=O)c2cccc3cccc1c23 | -0.1% | 10µM* | -1.1% | -3.5% | -1.2%
O=[N+]([O-])c1ccc(NNC(=S)Nc2ccc(F)cc2)cc1 | 7.2% | -55.1% | 19µM* | 21.9% | 12.7%
Cc1ccc(Nc2nc3ccccc3[nH]2)nc1 | u | 11.2µM* | 13.5µM* | 2.82µM* | 2.82µM*
Cc1cc(C)c2c(N)c(C(=O)Nc3ccc(C)c(C)c3)sc2n1 | 1.16µM* | x | 1.69µM* | 1µM* | 0.631µM*
Cc1ccc(CCC(=O)Nc2ccccc2F)s1 | 10.3µM* | u | 7.57µM* | u | u
CCOc1cccc(/C=N/N2CCN(c3ccc(Cl)cc3)CC2)c1O | -5.5% | x | 4.3% | -1.5% | -0.7%
Oc1c(Br)cc(Br)cc1-c1nc2ccccc2s1 | x | -4.4% | 7.57µM* | x | x
COc1ccc(C(=O)N2CCC3(CCCN(Cc4ccncc4)C3)CC2)cc1 | x | -20.0% | x | x | x
COc1cccc(-c2ccc(=O)n(CC(=O)NCCN3CCOCC3)n2)c1 | 10.5% | 16.1% | -0.1% | -1.1% | -3.5%
Cc1ccc(-c2noc(C3CCCCC3)n2)cc1 | u | 22.1% | u | 3.98µM* | u
Cc1ccc2cccc(OCCCOc3ccccc3F)c2n1 | 3.4% | x | 19µM* | -1.8% | 12.6%
Cc1c2c(nc3c(C)cccc13)OC(C)C2 (configuration not stated) | 0.1% | -7.2% | u | 10.8% | -7.5%
Nc1n[nH]c(N)c1N=Nc1ccc(F)cc1 | 0.7% | 13.6% | u | 6.7% | u
Cc1[nH]c2ccccc2c1C(=O)CN1CCC(C(N)=O)(N2CCCCC2)CC1 | 0.5% | -0.9% | 0.1% | 0.1% | 3.0%
CCCOC(=O)c1ccc(NC(=O)c2ccc(Br)o2)cc1 | u | -1.4% | 16.9µM* | 25.5% | 26.7%
Cc1cccc(-n2c(SC(C)C(=O)O)nc3sc4c(c3c2=O)CCCC4)c1 (configuration not stated) | 0.1% | x | 1.1% | -5.4% | -6.9%
